These entries were drawn from the full list.
aSyn UTR act: Activators working through SNCA 5'UTR binding (MLPCN). activity score, % (tested at 7.5 µM), hits read low. AID 1814. 300,000 compounds, 7.1% hits. alpha-synuclein 5'UTR reporter, activators screen; in the data active = activity score below about -60%
* marks the source's active call; other numbers are inactive results.

SMILES	aSyn UTR act
CCOc1cc(/C=N/Nc2cc(C)nc(-n3nc(C)cc3C)n2)ccc1O	68
Cn1cnnc1Sc1ccc(/C=C/C(=O)c2ccc(O)cc2)cc1[N+](=O)[O-]	-111*
CC1CCN(C(=O)c2ccc(S(=O)(=O)Cc3ccccc3F)c([N+](=O)[O-])c2)CC1	-71*
CCc1ccc(OCC(=O)Nc2ccc(-c3nc4ccccc4o3)c(O)c2)cc1	-97*
O=C(/C=C/c1ccccc1)NC(=S)Nc1ccc(N2CCOCC2)cc1	-79*
CCOC(=O)c1cnc(SCc2ccc(C)cc2)nc1N	-179*
COc1ccc(C2CC(c3ccc4ccccc4c3)=NN2C(=O)CN2CCC(C(N)=O)CC2)cc1 (stereo not drawn)	-134*
O=C(Nc1nnc(CCc2ccccc2)s1)c1cccc(F)c1	-103*
CCC1CCc2c(sc(NC(=O)c3cccnc3)c2C(N)=O)C1 (stereo not drawn)	-99*
CC(=O)Nc1ccc(-c2csc(Nc3cc(C)ccn3)n2)cc1	-101*
CCCc1cc2c(=O)c(-c3ccc4c(c3)OCCO4)coc2cc1OS(C)(=O)=O	-222*
Cc1nc(CSc2ccc(Br)cc2)cs1	-71*
CCC(=O)NCCc1nc2cc(NC(=O)c3ccc(F)cc3)ccc2n1C	-122*
CCOc1ccccc1CNC(=O)C1CCN(c2nnc(C)c3c(C)n(-c4ccc(C)cc4)nc23)CC1	78
O=C(Nc1nc2nccc(-c3ccccc3)n2n1)c1ccccc1	-83*
c1ccc(CCc2nc(-c3ccccc3)no2)cc1	-192*
NC(=O)C1CCN(Cc2ccc(OCc3ccccc3)cc2)CC1	-95*
COc1ccc(OCc2cc(C(=O)N(Cc3nccn3C)C(C)C)no2)c2ccccc12	-70*
O=c1c2ccccc2oc2ccc(NCCCN3CCOCC3)cc12	-108*
Cc1cc(NC(=O)OC2CCCCC2)ccc1[N+](=O)[O-]	-190*
COc1ccc(-c2nc(CN3CCN(c4cc(C)nc(C)c4)CC3)c(C)o2)c2ccccc12	68
Cc1ccc(C(=O)NC(=S)Nc2ccc3c(c2)OCCO3)c(C)c1	-137*
Cc1cccc(NC(=O)c2ccc(Cl)c(S(=O)(=O)N3CCCC3)c2)n1	-68*
O=C(NC1CCCCCC1)c1cc2c(=O)n3ccccc3nc2s1	-85*
CCc1sc(C(=O)Nc2cccc(C(C)=O)c2)cc1C	-77*
SMILES	aSyn UTR act
Cc1ccc(/C=C/C(=O)c2ccccc2O)cc1	-121*
CC1CC(C)CN(CCCNC(=O)c2ccc3nc(N4CCOCC4)sc3c2)C1 (stereo not drawn)	-113*
Clc1ccc(-c2csc(Nc3ccccc3)[n+]2Cc2ccco2)c(Cl)c1	-269*
Cc1nc2ccc(NC(=O)c3ccc4ccccc4n3)cc2s1	-71*
CC1=CN2C(=N)/C(=C/c3ccc(Sc4ccc(C)cc4)o3)C(=O)N=C2S1	-78*
NC(=O)c1oc2ccccc2c1NC(=O)c1ccc([N+](=O)[O-])o1	100
Cc1ccc(C)c(NC(=S)NNC(=O)c2sccc2C)c1	-69*
O=C(c1ccccc1)c1coc2ccc(O)c(Cl)c12	-96*
CC1(C)CN=C(N(Cc2ccccc2)C(=O)Nc2ccccc2)S1	-154*
O=C(Nc1ccc(N2CCOCC2)c([N+](=O)[O-])c1)c1ccco1	-73*
O=C(CSCC(=O)N1CCOCC1)Nc1nc(-c2ccc3c(c2)OCO3)cs1	-131*
O=C(Nc1nnc(-c2ccncc2)s1)Nc1ccccc1F	-102*
O=C(NC(=S)Nc1ccc(CN2CCOCC2)cc1)c1ccco1	-117*
CN(C)c1ccc(/C=C2\CCC/C(=C\c3ccccc3)C2=O)cc1	-81*
Cc1ccc(C(=O)/C=C2/NC(=O)CS2)cc1	-103*
O=C1c2ccccc2CN1c1ccccc1	-107*
CCOC(=O)C1=NN(c2ccc(Cl)cc2)C(=O)C1	-144*
N#C/C(=C\c1ccccn1)c1nc2ccccc2s1	-74*
Cc1onc(-c2c(F)cccc2Cl)c1C(=O)O/N=C(\N)c1ccc([N+](=O)[O-])o1	-80*
CC(=O)N1CCc2cc(N=NC3=C(O)CCCC3=O)ccc21	-100*
Brc1cccc(OCCSc2ncccn2)c1	-69*
O=[N+]([O-])c1ccc(-c2csc(NN=C3CCCC3)n2)cc1	-177*
CCOC(=O)c1[nH]c(C)c(C(=O)N2CCc3ccccc32)c1C	90
COc1ccc(Cl)cc1NC(=O)c1cc(-c2ccccc2O)n[nH]1	-118*
Cc1cc(Cl)ccc1OCCCC(=O)N1CCCCC1	-101*
Cc1ccc(O)c(NC(=O)c2ccc3c(c2)C(=O)N(CC(C)C)C3=O)c1	-112*
O=C(N/N=C/c1ccc(OCc2ccccc2)cc1)c1cccs1	-116*
CCCC(C(=O)Nc1ccc2c(C)cc(=O)oc2c1)c1ccccc1 (stereo not drawn)	-66*
CCCOc1ccc(C(=O)Nc2nc(C)c(Cc3ccc4c(c3)OCO4)s2)cc1	-68*
COc1ccc(/C=C2\CCC(C3CCCC3)C2=O)cc1 (stereo not drawn)	-179*

Source: PubChem (Broad Institute)
